Compound activity (PubChem)
Hits are enriched below; roughly 19% of the tested compounds scored in any of these assays.
ELG1 DNA repair: qHTS screen for small molecules that inhibit ELG1-dependent DNA repair in human embryonic kidney (HEK293T) cells expressing luciferase-tagged ELG1; HEK293T ELG1-luciferase reporter, luminescence, 16 h; DNA damage induced by 5-fluorouridine; AID 504467, 2011; Potency, µM (top dose mostly 46.1 µM), for inactives: at the highest dose activity change, negative = inhibition, usual class: inhibitors; hit rate 2.3% among 330,000; also: potency is read from the fitted curve at half-maximal effect; nearly all actives have a fitted effect of over 55% in size
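Quantitative HTS, concentration-response format. 2,000 cells/well co-treated with 5-fluorouridine and compound, 16 hr in 5% CO2 at 37 °C; ONE-Glo luminescence read after 30 min.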
HT1080 IDH1KD tx: qHTS for induction of synthetic lethality in tumor cells producing 2HG: qHTS for the HT-1080-IDH1KD cell line; HT-1080 IDH1 knockdown viability, ATP luminescence, 48 h; Potency, µM (highest dose often 46.1 µM), inactives show at the top dose activity, negative = toxicity, usual class: cytotoxic; hit rate 2% among 360,000; AID 686971, 2013;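 also: potency is read from the fitted curve at half-maximal effect; 0% = DMSO wells and -100% = cell-free medium wells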
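IDH1KD HT-1080 cells, 750/well, RPMI + 5% FBS; compound pinned after 2 h settling; 48 h, 37 °C; CellTiter-Glo luminescence; % activity normalised to DMSO and no-cell wells; curves fitted, classed by r2 and efficacy.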
HT1080NT lethal: qHTS for induction of synthetic lethality in tumor cells producing 2HG: qHTS for the HT-1080-NT fibrosarcoma cell line. hit rate 1.6% among 360,000. HT-1080-NT fibrosarcoma viability, CellTiter-Glo ATP luminescence, 48 h. Potency, µM (titrated, usually from 46.1 µM), for inactives: top-dose activity, negative = less viability, most hits filed as cytotoxic;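 also: NT is the 2HG producing partner of a matched IDH1 knockdown line; potency is read from the fitted curve at half-maximal effect; 0% = DMSO-treated cells and -100% = media-only wells without cells; nearly all actives have a fitted effect of over 55% in size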
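Viability of the 2HG-overproducing fibrosarcoma line after 48 hours of compound exposure at 37 degrees C was determined by luminescence with CellTiter-Glo, and concentration-effect curves were then fitted and categorized.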
DT40 TDP1 no CPT: qHTS for Inhibitors of human tyrosyl-DNA phosphodiesterase 1 (TDP1): qHTS in cells in absence of CPT; DT40 Tdp1-/- hTDP1 cells, no CPT, ATP luminescence, 48 h; Potency, µM (series often up to 46.2 µM), without a hit: at the top dose activity change, negative = growth inhibition, most hits filed as inhibitors; hit rate 15% among 420,000; also: potency is read from the fitted curve at half-maximal effect; nearly all actives have a fitted effect of over 55% in size
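Readout: luminescence from CellTiter-Glo after 30 min in the dark at RT. Cells: DT40 Tdp1-/- with stable hTDP1, 400/well. Exposure: compounds alone, ≥48 hr, 37 °C.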
IL-1B inflam inh: qHTS for Inhibitors of Inflammasome Signaling: IL-1-beta AlphaLISA Primary Screen | THP-1 LPS/ATP IL-1B secretion, AlphaLISA, 16 h; stronger effect = lower value | activity change, % at 57.5 µM | hit rate 4.7% among 360,000; in the data active = activity change below about -50%; inconclusive = mostly about -30% to -49%
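THP-1 cells pretreated 1 hr with compounds (up to 57.5 uM final), then stimulated with LPS (250 ng/mL final) plus ATP (1.25 mM final); secreted IL-1B measured by AlphaLISA after 16 hr, decreased signal indicating inhibition.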
TDP1 cell CPT: qHTS for Inhibitors of human tyrosyl-DNA phosphodiesterase 1 (TDP1): qHTS in cells in presence of CPT. Potency, µM (titrated, usually from 46.2 µM), for inactives: at the top dose activity change, negative = growth inhibition, most hits filed as inhibitors. chicken DT40 Tdp1-/-;hTDP1 cells + 20 nM CPT, ATP luminescence, 48 h. hit rate 12% among 420,000. AID 686979, 2013; also: potency is read from the fitted curve at half-maximal effect; nearly all actives have a fitted effect of over 55% in size
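Chicken DT40 Tdp1-/- cells complemented with human TDP1, 400 cells/well, exposed to compounds plus 20 nM camptothecin for at least 48 h at 37 C; viability read as ATP content by CellTiter-Glo luminescence.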
* = called active by the depositor; ? = inconclusive; nt = no result shown; ! = not active in a repeat; [ ] = remark or other dose. Unless noted, calls follow the shape of the dose curve; as a rule, active = well fitted curve in the direction sought with a large enough effect; inconclusive = small, poorly fitted or top-dose-only effect, or another doubt; inactive = no such curve, though single readings can be large; an effect the other way counts as inactive or inconclusive. Unless noted, % is scaled to controls: 0 for no effect and ±100 for the full control effect.

SMILES	ELG1 DNA repair	HT1080 IDH1KD tx	HT1080NT lethal	DT40 TDP1 no CPT	IL-1B inflam inh	TDP1 cell CPT
CCN(CC(=O)NCc1cccs1)C(=O)c1ccc(N(C)S(=O)(=O)c2ccc(C)cc2)cc1	nt	-11%	-3%	?	-11	?
COc1cccc(C2c3[nH]c4ccccc4c3C[C@H]3C(=O)N(CCCCCO)CC(=O)N23)c1 (some centres not stated)	-11%	-23%	-11%	-8%	?	-18%
CCCOc1ccccc1-n1sc2c(c1=S)-c1cc(OC)cc3c1N(C(=O)C3=O)C2(C)C	0%	?	?	16µM*	-4	16µM*
COc1cc(C(=O)N2CCN(c3ccccn3)CC2)cc(OC)c1OC	17%	1%	7%	-10%	55	-21%
Cc1ccc2[nH]cc(S(=O)(=O)c3ccc(F)cc3)c(=O)c2c1	-13%	-2%	-4%	9.2µM*	-6	?
COC(=O)c1nccnc1N	nt	10%	7%	0%	9	8%
COc1ccc(/C=N/Nc2cc(C)nc(N3CCOCC3)n2)cc1	?	1%	-1%	?	-7	-8%
Cc1ccc(NC(=O)Nc2nnc(N3CCCC3)s2)c(C)c1	nt	nt	nt	-4%	nt	-1%
CC1CN(C(=O)N2CCC(C(=O)NCc3ccccc3F)CC2)c2cc(Cl)ccc2O1 (configuration not stated)	nt	nt	nt	15µM*	nt	21µM*
COc1ccc(NC(=O)c2sc3nc(C)c(C(=O)Nc4ccc(C)cc4C)c(-c4ccc(Cl)cc4)c3c2N)cc1	nt	nt	nt	-6%	nt	-4%
FC(F)(F)c1ccccc1-c1cncnc1NCc1cccs1	nt	nt	nt	1%	nt	-6%
COc1ccc(OC)c(CCNC(=O)CCCn2c(=O)c3cccn3c3ccccc32)c1	nt	nt	nt	21µM*	nt	18µM*
CCCn1c(NCc2ccccn2)nc2ccccc21	?	-2%	1%	-5%	5	-13%
O=S(=O)(c1ccccc1)N1CCC2(CCN(Cc3ccccc3)CC2)CC1	nt	nt	nt	-9%	nt	13%
Cc1cc2ncn(/N=C/c3ccc([N+](=O)[O-])o3)c2cc1C	-15%	7.9µM*	-6%	13µM*	?	13µM*
CCn1c(SCc2nc(-c3ccccc3)no2)nnc1-c1cccs1	-13%	0%	-5%	-26%	13	?
COc1ccc(Cn2cc(CN3CC(N4CC=CC4)CS3(=O)=O)nn2)cc1 (configuration not stated)	nt	4%	14%	-12%	-10	-4%
Cc1ccc(C(=O)CC2(O)C(=O)N(Cc3ccc4c(c3)OCO4)c3ccccc32)cc1 (configuration not stated)	-12%	-22%	-23%	?	-11	?
CCc1cccc(NC(=O)Cn2c(=O)c3cccn3c3ccccc32)c1	24%	-23%	-19%	?	20	-5%
O=C(NCc1ccco1)C1CC(c2c(Cl)cccc2Cl)=NO1 (configuration not stated)	-9%	-17%	3%	16µM*	10	?
O=C(CC1CCCC1)Nc1cc(S(=O)(=O)N2CCOCC2)ccc1O	15%	3%	4%	?	21	8.2µM*
Cc1ccccc1Cn1c(CN2CCN(c3cc(Cl)ccc3C)CC2)nc2c1c(=O)[nH]c(=O)n2C	nt	nt	nt	13µM*	nt	?
O=C(NC1CCCCCC1)c1ccc2c(c1)sc1nc(-c3ccc(F)cc3)cn12	nt	nt	nt	6.5µM*	nt	?
Cc1noc(-c2ccc(NC(C)c3ccccc3)c([N+](=O)[O-])c2)n1 (configuration not stated)	nt	nt	nt	23µM*	nt	16µM*
COc1cc2c(cc1C(F)(F)F)N(C(=O)Nc1cc(F)cc(-c3cccnc3)c1)CC2	nt	?	11µM*	3.5µM*	nt	4.5µM*
SMILES	ELG1 DNA repair	HT1080 IDH1KD tx	HT1080NT lethal	DT40 TDP1 no CPT	IL-1B inflam inh	TDP1 cell CPT
COc1ccc(C2=NN(C(=O)CN3CCCC3)C(c3ccc(OC)cc3)C2)cc1 (configuration not stated)	?	-5%	-1%	-29%	-62*	-13%
COc1cc(C(=O)OCCCN2CCCN(CCCOC(=O)c3cc(OC)c(OC)c(OC)c3)CC2)cc(OC)c1OC	nt	?	?	24µM*	-22	17µM*!
CN(C)c1ccc2nc3ccc(=O)cc-3sc2c1	nt	?	?	1.6µM*	-16	1.6µM*
COc1cccc(NC(=O)CN2C=NS(=O)(=O)c3ccccc32)c1	nt	nt	nt	-16%	nt	-1%
Cc1cc2nc3ccc(=[N+](C)C)cc-3sc2cc1N	0.65µM*	4.1µM*	8.2µM*	0.41µM*	-17	1.2µM*
CCOc1ccc(CCNC(=O)c2cc([N+](=O)[O-])ccc2N2CCOCC2)cc1OCC	-12%	8%	5%	-19%	0	-25%
Cc1ccc(S(=O)(=O)N2c3ccccc3OC(C(=O)OC(C)(C)C)(C(=O)OC(C)(C)C)C2CC(=O)c2ccccc2)cc1 (configuration not stated)	nt	-11%	-4%	5.8µM*	-27	6.5µM*
CCCN1CCC(=O)N([C@H](CSc2ccc(Br)cc2)Cc2ccccc2)CC1	-2%	-24%	-27%	?	-9	?
COc1ccccc1C(=O)Nc1ccc2c(c1)n(C)c(=O)n2C	?	3%	0%	-3%	?	1%
Cc1c(C(=O)N2CCCCC2)c(S(=O)(=O)Nc2ccc(F)cc2F)c(C)n1C	8%	0%	4%	18%	-14	-11%
CCOc1cc(Br)cc(/C=N/NC(=O)c2cccnc2)c1O	?	?	?	0.37µM*	191	0.46µM*
